# In PubChem BioAssay AID1159580 (chemical genetic matrix, 2015):
# “And” between values parts separate entries of the source, which are not always exact repeats. Equal values may be shown once. Screen size: about 5,500 compounds; about 2,000 (36%) were called active. Roughly 18% stayed inconclusive and do not appear here. Cut-off read from the data, not from the text of the source: active = normalized growth mostly below about 0.91 (no sharp cut-off); inconclusive = no clear call, values can overlap the other calls; inactive = mostly above about 0.92. This is one part of the list. Where a structure was tested more than once in an assay, its records may differ in their call.
# Test: chemical genetic growth profiling, strain panel (AID 1159580);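 note: tested at 20 µM; growth read once vehicle control cultures reached saturation at 30 °C; 1 = growth at the plate median or of vehicle wells; lower values mean less growth of the strain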
# Details: growth OD
compound,measurement,setting,value
COc1ccccc1N1CCNCC1,normalized growth,"S. cerevisiae deletion strains, locus YKL085W, strain MDH1, stronger effect = lower value",1.04 (inactive)
same,normalized growth,"S. cerevisiae deletion strains, locus YKL190W, strain CNB1, stronger effect = lower value",0.994 (inactive)
same,normalized growth,"S. cerevisiae deletion strains, locus YKR001C, strain vps1, stronger effect = lower value",1.04 (inactive)
same,normalized growth,"S. cerevisiae deletion strains, locus YLR039C, strain RIC1, stronger effect = lower value",1.05 (inactive)
same,normalized growth,"S. cerevisiae deletion strains, locus YLR058C, strain SHM2, stronger effect = lower value",1.01 (inactive)
same,normalized growth,"S. cerevisiae deletion strains, locus YLR102C, strain apc9, stronger effect = lower value",1.04 (inactive)
same,normalized growth,"S. cerevisiae deletion strains, locus YLR262C, strain YPT6, stronger effect = lower value",1.06 (inactive)
same,normalized growth,"S. cerevisiae deletion strains, locus YLR268W, strain sec22, stronger effect = lower value",1.02 (inactive)
same,normalized growth,"S. cerevisiae deletion strains, locus YLR330W, strain CHS5, stronger effect = lower value",1 (inactive)
same,normalized growth,"S. cerevisiae deletion strains, locus YLR342W, strain FKS1 (second series), stronger effect = lower value",1.01 (inactive)
same,normalized growth,"S. cerevisiae deletion strains, locus YLR371W, strain rom2, stronger effect = lower value",1.03 (inactive)
same,normalized growth,"S. cerevisiae deletion strains, locus YLR418C, strain cdc73, stronger effect = lower value",1.04 (inactive)
same,normalized growth,"S. cerevisiae deletion strains, locus YML016C, strain PPZ1, stronger effect = lower value",1.01 (inactive)
same,normalized growth,"S. cerevisiae deletion strains, locus YML032C, strain rad52, stronger effect = lower value",1.03 (inactive)
same,normalized growth,"S. cerevisiae deletion strains, locus YML124C, strain tub3, stronger effect = lower value",1.02 (inactive)
same,normalized growth,"S. cerevisiae deletion strains, locus YMR078C, strain ctf18, stronger effect = lower value",1.04 (inactive)
same,normalized growth,"S. cerevisiae deletion strains, locus YMR223W, strain ubp8, stronger effect = lower value",1.03 (inactive)
same,normalized growth,"S. cerevisiae deletion strains, locus YMR263W, strain SAP30, stronger effect = lower value",0.997 (inactive) and 0.985 (inactive)
same,normalized growth,"S. cerevisiae deletion strains, locus YMR307W, strain GAS1, stronger effect = lower value",0.992 (inactive) and 1 (inactive)
same,normalized growth,"S. cerevisiae deletion strains, locus YNL067W, strain RPL9B, stronger effect = lower value",1 (inactive)
same,normalized growth,"S. cerevisiae deletion strains, locus YNL128W, strain TEP1, stronger effect = lower value",1.01 (inactive)
same,normalized growth,"S. cerevisiae deletion strains, locus YNL153C, strain GIM3, stronger effect = lower value",0.987 (inactive) and 1.27 [resistant] (active)
same,normalized growth,"S. cerevisiae deletion strains, locus YNL175C, strain NOP13, stronger effect = lower value",0.992 (inactive)
same,normalized growth,"S. cerevisiae deletion strains, locus YNL197C, strain WHI3, stronger effect = lower value",1.02 (inactive)
same,normalized growth,"S. cerevisiae deletion strains, locus YNL224C, strain SQS1, stronger effect = lower value",0.994 (inactive)
same,normalized growth,"S. cerevisiae deletion strains, locus YNL233W, strain BNI4, stronger effect = lower value",1.02 (inactive)
same,normalized growth,"S. cerevisiae deletion strains, locus YNL250W, strain rad50, stronger effect = lower value",1.05 (inactive)
same,normalized growth,"S. cerevisiae deletion strains, locus YNL271C, strain bni1, stronger effect = lower value",1.04 (inactive)
same,normalized growth,"S. cerevisiae deletion strains, locus YNL298W, strain CLA4, stronger effect = lower value",1.05 (inactive)
same,normalized growth,"S. cerevisiae deletion strains, locus YNL307C, strain MCK1, stronger effect = lower value",1.05 (inactive)
same,normalized growth,"S. cerevisiae deletion strains, locus YNL322C, strain KRE1, stronger effect = lower value",1.01 (inactive) and 0.972 (inactive)
same,normalized growth,"S. cerevisiae deletion strains, locus YNR052C, strain pop2, stronger effect = lower value",1.03 (inactive)
same,normalized growth,"S. cerevisiae deletion strains, locus YOL006C, strain TOP1, stronger effect = lower value",0.997 (inactive)
same,normalized growth,"S. cerevisiae deletion strains, locus YOL012C, strain htz1",0.807 (inactive)
same,normalized growth,"S. cerevisiae deletion strains, locus YOL147C, strain pex11, stronger effect = lower value",1.02 (inactive)
same,normalized growth,"S. cerevisiae deletion strains, locus YOR061W, strain CKA2, stronger effect = lower value",1.01 (inactive)
same,normalized growth,"S. cerevisiae deletion strains, locus YOR069W, strain VPS5, stronger effect = lower value",0.997 (inactive)
same,normalized growth,"S. cerevisiae deletion strains, locus YOR083W, strain WHI5 (second series), stronger effect = lower value",1 (inactive)
same,normalized growth,"S. cerevisiae deletion strains, locus YOR136W, strain idh2, stronger effect = lower value",1.03 (inactive)
same,normalized growth,"S. cerevisiae deletion strains, locus YOR144C, strain elg1, stronger effect = lower value",1.03 (inactive)
same,normalized growth,"S. cerevisiae deletion strains, locus YOR184W, strain ser1, stronger effect = lower value",1.05 (inactive)
same,normalized growth,"S. cerevisiae deletion strains, locus YOR316C, strain cot1, stronger effect = lower value",1.03 (inactive)
same,normalized growth,"S. cerevisiae deletion strains, locus YPL055C, strain LGE1, stronger effect = lower value",1.03 (inactive) and 0.983 (inactive)
same,normalized growth,"S. cerevisiae deletion strains, locus YPL241C, strain CIN2, stronger effect = lower value",1.01 (inactive)
same,normalized growth,"S. cerevisiae deletion strains, locus YPR119W, strain clb2, stronger effect = lower value",1.02 (inactive)
same,normalized growth,"S. cerevisiae deletion strains, locus YPR141C, strain kar3, stronger effect = lower value",1.03 (inactive)
same,normalized growth,"S. cerevisiae deletion strains, locus YPR163C, strain tif3, stronger effect = lower value",1.03 (inactive)
same,normalized growth,"S. cerevisiae deletion strains, locus YPR167C, strain met16, stronger effect = lower value",1.03 (inactive)
same,normalized growth,"S. cerevisiae deletion strains, strain wtn01, stronger effect = lower value",1.01 (inactive)
same,normalized growth,"S. cerevisiae strains, strain wild type, stronger effect = lower value",1.01 (inactive)
